This is a sample that favours compounds with a hit; in the whole collection about 11% have one here.
PNC assembly inh: blocks assembly of the perinucleolar compartment | hit rate 3.1% among 140,000 | activity change (PNC), negative = inhibition, % at 10 µM | PC3M PTB-GFP, PNC prevalence imaging, 16 h; hits give low values | AID 2417;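 active = readout at or below -70, meaning at least 70% loss of cells showing the perinucleolar compartment, a nuclear body marking cancer cells; inconclusive = readout between -30 and a set limit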;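 note: plate controls were DMSO wells for no effect and camptothecin positive control wells for full effect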
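Read-out is percentage of cells bearing a perinucleolar compartment, from automated 20x imaging of fixed, Hoechst-stained PC3M PTB-GFP cells. Cells were seeded 4 h, then exposed 16 h to compound (23 nl of library stock) in duplicate plates.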
CBFb-RUNX1 inh: blocks binding between human CBF-beta and RUNX1 | AlphaScreen CBFb-His/RUNX1-biotin binding, biochemical | 230,000 tested, under 10 active | Potency, µM (top dose mostly 59.8 µM), inactives show at the highest dose activity, negative = inhibition, most hits filed as inhibitors | Q01196+Q13951 | AID 1477; note: % of control where 0% means no effect
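AlphaScreen binding: CBFb-His and RUNX1-biotin (30 nM each) preincubated 20 min, compound added for 15 min, then nickel and streptavidin beads for 90 min, all at room temperature. Disruption of the interaction by any mechanism counts as activity.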
HPGD block: blocks human HPGD enzyme activity | P15428 | purified HPGD, NADH fluorescence kinetic, PGE2 substrate | Potency, µM, without a hit: top-dose activity change, negative = inhibition, usual class: inhibitors | hit rate 4.3% among 150,000 | AID 894; active = well fitted inhibition curve with a large enough effect, not every such curve was filed as active; inconclusive = small, poorly fitted or top-dose-only effect, or another doubt; inactive = no such curve, though single readings can be large or run the other way; note: potency is the fitted concentration of half-maximal effect; % is set by controls: 0 for no effect and ±100 for the full control effect
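20 nM HPGD preincubated 15 min at room temperature with compound in 50 mM Tris-HCl pH 8, 0.01% Tween 20. Started with 1 mM NAD+ and 30 uM prostaglandin E2; NADH fluorescence (360/450 nm) read 5 times over 30-s intervals, last minus first.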
ALDH1A1 inh: ALDH1A1 (human) enzyme inhibition. P00352. Purified ALDH1A1, NADH fluorescence, propionaldehyde substrate. Potency, µM (titrated, usually from 75.3 µM), for inactives: at the top dose activity, negative = inhibition, hits mostly inhibitors. hit rate 7.3% among 220,000; active = well fitted inhibition curve with a large enough effect, not every such curve was filed as active; inconclusive = small, poorly fitted or top-dose-only effect, or another doubt; inactive = no such curve, though single readings can be large or run the other way;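 note: potency is the fitted concentration of half-maximal effect; plate controls were no enzyme wells and a reference inhibitor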
Target sequence (P00352 whole entry, looked up): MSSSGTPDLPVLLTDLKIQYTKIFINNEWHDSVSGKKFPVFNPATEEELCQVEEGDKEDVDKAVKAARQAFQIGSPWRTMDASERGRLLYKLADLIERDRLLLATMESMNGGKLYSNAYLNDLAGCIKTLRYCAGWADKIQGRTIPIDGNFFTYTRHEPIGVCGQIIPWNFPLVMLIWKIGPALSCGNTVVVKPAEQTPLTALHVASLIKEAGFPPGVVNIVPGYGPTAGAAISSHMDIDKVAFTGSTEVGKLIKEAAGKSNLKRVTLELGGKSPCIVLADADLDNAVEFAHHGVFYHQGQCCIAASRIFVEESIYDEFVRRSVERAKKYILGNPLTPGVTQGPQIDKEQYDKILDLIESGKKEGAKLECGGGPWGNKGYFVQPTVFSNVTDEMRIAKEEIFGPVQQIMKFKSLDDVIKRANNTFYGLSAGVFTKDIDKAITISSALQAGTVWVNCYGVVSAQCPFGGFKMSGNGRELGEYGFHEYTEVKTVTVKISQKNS
HttQ103 aggreg: mutant huntingtin aggregation inhibition; AID 1688; PC12 HttQ103-GFP aggregates, Acumen cytometry, 40 h; hit rate 1.1% among 220,000; Potency, µM (series often up to 46.1 µM), inactives show top-dose activity change, negative = inhibition, usual class: inhibitors; note: potency is the fitted concentration of half-maximal effect; % is set by controls: 0 for no effect and ±100 for the full control effect; nearly all actives have a fitted effect of over 60% in size
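Multiplexed with ATP-based cell death, this channel scores GFP aggregates in PC12 cells expressing inducible HTTex1-Q103-GFP. Induction used 100 nM tebufenozide; compounds were tested in concentration series.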
HTT ATP protect: cytoprotection in Huntington HTT-Q103 PC12 cell model | PC12 HTT-Q103 induced, cytoprotection, ATP luminescence, 40 h | hit rate 0.14% among 230,000 | AID 1471 | Potency, µM (series often up to 56.4 µM), inactives show cytoprotection (ATP increase), usual class: activators; note: potency is the fitted concentration of half-maximal effect; % of control where 0% means no effect; nearly all actives have a fitted effect of over 45% in size
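Compounds added alongside 100 nM tebufenozide, which induces toxic Q103 huntingtin exon 1-GFP in stable PC12 cells; surviving cells quantified by luminescent ATP measurement. Medium: phenol red-free DMEM, 5% equine and 5% calf serum.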
Active calls of the source: *; ? = inconclusive; / = no result shown; [ ] = dose if it differs, or a comment. Unless noted, calls come from the whole dose curve; as a rule, active = well fitted curve in the direction sought with a large enough effect; inconclusive = small, poorly fitted or top-dose-only effect, or another doubt; inactive = no such curve, though single readings can be large; an effect the other way counts as inactive or inconclusive.

SMILES	PNC assembly inh	CBFb-RUNX1 inh	HPGD block	ALDH1A1 inh	HttQ103 aggreg	HTT ATP protect
O=c1[nH]c2cc([N+](=O)[O-])c(NCCO)c([N+](=O)[O-])c2[nH]1	/	-18.8%	/	-0.4%	31.2%	-26.9%
O=C(OCc1nnc(-c2ccccc2)o1)c1ccc2c(c1)OCO2	-28.1	11.9%	7.08µM*	-2.2%	15.0%	22.3%[10 µM]
CC(C)(C)c1ccc(OCC(=O)O)c(Cl)c1	/	/	-6.0%	-13.0%[13.5 µM]	/	-4.5%[10 µM]
O=C1CCCc2cc3c(cc21)CC1(C3)Cc2cc3c(cc2C1)C(=O)CCC3	/	4.6%	/	-7.4%	-16.1%[9.22 µM]	-42.7%[10 µM]
CCC(=O)OC1(C)C(=O)C=C2C=C(CCCNC(=O)OC(C)(C)C)OC=C2C1=O (configuration not stated)	/	-15.6%	-8.0%	1.1%	/	13.8%
CCOC(=O)CCNC(=O)c1ccccc1Br	-0.3	3.9%	17.8µM*	4.3%	14.6%	10.2%
CCSc1nnc(Cn2c(=O)sc3ccccc32)n1C	15.6	-4.3%	-10.5%	2.4%	-31.4%	-15.4%[10 µM]
COc1ccccc1NC(=O)/C(C#N)=C/c1c(C)nn(-c2ccc(F)cc2)c1Cl	-18.8	-3.6%	0.2%	8.3%	3.6%	18.7%[10 µM]
CCCOC(=O)c1ccc(NC(=O)c2cn(CC)c3nc(C)ccc3c2=O)cc1	-22.6	-1.3%	-0.5%	-0.3%	26.6%	0.1%
CN(C(=O)CSc1cc(C(=O)c2nccn2C)c2ccccc2n1)c1ccccc1	/	-7.0%	/	/	?	-83.8%[10 µM]
O=C(N/N=C/c1ccco1)c1cccc(N2Cc3ccccc3C2)c1	/	?	/	20µM*	7.5%[9.22 µM]	-7.2%[10 µM]
N=C(N)n1cccn1	/	/	/	/	-7.0%	15.3%
CCc1cccc(CC)c1-n1c(SCC(=O)c2c(N)n(C)c(=O)n(C)c2=O)nnc1-c1cccnc1	-134.0*	-11.2%	-12.2%	-3.1%	0.9%	-0.1%[10 µM]
COc1ccc(CNC(=O)CN(C(=O)c2ccc(CN3CCOCC3)o2)C2CCCC2)cc1	?	4.3%	-3.1%	11.2µM*	-4.1%	-3.7%[10 µM]
C=CCn1c(COc2ccc(Cl)cc2)nnc1SCC(=O)N/N=C/c1cccc(O)c1	108.0	-4.2%	-7.3%	6.6%	9.0%	-17.5%
CC(=O)Nc1ccc(OS(=O)(=O)c2c(C)cc(C)cc2C)cc1	/	-4.6%	/	-1.1%	6.3%	-55.3%
CCC1=C2CC[C@H]3C(=O)N(CC(=O)OC)C(=O)[C@H]3[C@H]2[C@@]2(Cc3ccccc3)C(=NCCOC)OC(=O)N2C1=O	/	-4.9%	-7.5%	-10.4%	/	-8.1%
O=C1NC(=S)S/C1=C/c1ccc(N2CCOCC2)o1	-14.4	-17.3%	7.94µM*	7.8%	-30.8%	/
CCCCNC(=O)c1sc(=S)n(-c2ccccc2OC)c1N	?	1.1%	31.6µM*	8.91µM*	3.3%	-4.1%
Cc1ccc(OCC(O)Cn2c(N3CCOCC3)nc3c2c(=O)[nH]c(=O)n3C)cc1 (configuration not stated)	-94.0*	0.5%	/	3.3%	10.5%	-15.3%
Nc1nc(-c2ccc(-n3nncc3-c3ccco3)cc2)cs1	/	-13.3%	/	/	-17.1%[9.22 µM]	1.4%[10 µM]
CCOC(=O)C1CCCN(c2cc(NCCCO)c([N+](=O)[O-])c3nonc23)C1 (configuration not stated)	?	0.3%	12.6µM*	?	7.8%	0.4%[10 µM]
CN(C)S(=O)(=O)c1cccc(NC(=O)CSc2nc3c(cc2C#N)C(=O)CC(C)(C)C3)c1	?	1.0%	-3.3%	1.41µM*	14.1%	5.0%[10 µM]
Cc1ccc(-c2nc3sc4c(N)ncnc4c3c3c2CCCC3)cc1	12.7	-1.5%	-9.8%	-7.1%	8.2%	-22.5%
NC(=O)N/N=C/c1c(Sc2nnnn2-c2ccccc2)nc2ccccn2c1=O	/	-3.7%	/	?	11.7%[9.22 µM]	4.47µM*
Cc1ccc(S(=O)(=O)Nc2ccccc2/C=N/c2nc3ccccc3n2C(C)C)cc1	-92.0*	0.0%	-18.5%	21.3%	?	-7.6%[10 µM]
COc1ccc(-n2c(SC3CCOC3=O)nc3ccccc3c2=O)cc1Cl (configuration not stated)	/	-6.9%	/	?	-1.9%	2.8%
